Results: ChEMBL document CHEMBL1201862, “PubChem BioAssay data set” (2004)
Out of some 400,000 compounds screened, about 2,100 (0.53%) were called active. Inconclusive results (about 14%) are left out. No rule for the calls is given here. The list comes from a sample in which actives are over-represented; it also holds similar structures and randomly drawn compounds.

target: Ataxin-2 (Homo sapiens) (UniProt Q99700); experiment: qHTS for Inhibitors of ATXN expression.; format: functional
Sequence (Q99700 whole entry): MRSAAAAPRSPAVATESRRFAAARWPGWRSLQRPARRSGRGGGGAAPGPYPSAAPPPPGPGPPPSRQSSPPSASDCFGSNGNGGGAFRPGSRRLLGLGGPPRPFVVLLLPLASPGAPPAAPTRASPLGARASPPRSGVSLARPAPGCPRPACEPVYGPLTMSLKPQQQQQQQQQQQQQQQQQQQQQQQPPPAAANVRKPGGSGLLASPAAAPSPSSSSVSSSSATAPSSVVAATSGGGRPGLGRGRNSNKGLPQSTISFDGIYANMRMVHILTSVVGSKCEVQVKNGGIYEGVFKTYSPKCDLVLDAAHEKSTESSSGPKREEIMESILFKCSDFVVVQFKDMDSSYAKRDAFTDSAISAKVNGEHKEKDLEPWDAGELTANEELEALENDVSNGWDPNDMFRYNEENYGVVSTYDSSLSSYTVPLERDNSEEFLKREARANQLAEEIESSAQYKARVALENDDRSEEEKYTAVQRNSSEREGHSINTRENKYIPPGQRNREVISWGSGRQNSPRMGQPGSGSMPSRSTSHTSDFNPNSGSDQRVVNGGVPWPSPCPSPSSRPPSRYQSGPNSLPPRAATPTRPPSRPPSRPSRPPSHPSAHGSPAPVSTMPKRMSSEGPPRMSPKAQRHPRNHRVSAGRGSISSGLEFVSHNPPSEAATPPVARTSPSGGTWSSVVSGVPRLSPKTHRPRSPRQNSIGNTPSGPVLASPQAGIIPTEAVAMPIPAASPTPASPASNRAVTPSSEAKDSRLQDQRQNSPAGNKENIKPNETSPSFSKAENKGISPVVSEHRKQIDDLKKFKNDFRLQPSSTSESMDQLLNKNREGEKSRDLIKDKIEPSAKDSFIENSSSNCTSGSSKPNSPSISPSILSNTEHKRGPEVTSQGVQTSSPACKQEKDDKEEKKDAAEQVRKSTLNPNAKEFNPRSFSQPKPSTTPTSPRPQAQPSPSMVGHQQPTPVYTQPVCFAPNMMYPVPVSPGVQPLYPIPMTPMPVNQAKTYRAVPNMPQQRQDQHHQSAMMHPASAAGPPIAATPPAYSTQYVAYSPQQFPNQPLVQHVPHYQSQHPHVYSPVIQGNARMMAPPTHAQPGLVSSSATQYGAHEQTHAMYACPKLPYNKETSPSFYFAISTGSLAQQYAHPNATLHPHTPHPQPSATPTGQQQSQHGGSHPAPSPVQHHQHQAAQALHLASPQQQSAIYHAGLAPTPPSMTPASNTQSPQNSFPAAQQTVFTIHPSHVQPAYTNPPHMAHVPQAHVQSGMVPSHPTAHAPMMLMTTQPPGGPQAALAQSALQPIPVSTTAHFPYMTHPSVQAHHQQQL

Structure (SMILES)	Potency
CC(Nc1nc(-c2ccc(F)cc2)cs1)c1nc2cc(C(F)(F)F)ccc2n1CCCO (centres undefined)	22.4 µM (active)
O=C(O)c1ccccc1-c1ccc(/C=C/c2cc(C(F)(F)F)nc(O)n2)o1	inactive
Cc1ccc(/N=c2\oc3cc(O)ccc3cc2C(N)=O)cc1	inactive
CN(C)S(=O)(=O)c1cccc(NC(=S)N/N=C/C2CC=CCC2)c1 (centres undefined)	inactive
CCc1nnc(NC(=O)CSc2n[nH]c3c4ccccc4nc-3n2)s1	inactive
O=C(O/N=C1\CCS(=O)(=O)c2sccc21)c1ccccc1	inactive
COC(=O)C1=C(C)N(Cc2ccccc2)C(NCc2cccc(C(F)(F)F)c2)=N[C@H]1c1cccc(F)c1	17.8 µM (active)
C=CCNC(=O)c1cc2c(=O)n3ccccc3nc2s1	inactive
O=[N+]([O-])c1ccc(-c2csc(N3CCCCCC3)n2)cc1	inactive
C[C@@H]1CN([C@H](C)CO)C(=O)c2cccc(NC(=O)Nc3ccc(C(F)(F)F)cc3)c2O[C@H]1CN(C)S(=O)(=O)c1cccs1	28.2 µM (active)
COc1ccc(C(=O)/C=C/c2cn(CC(O)CN3CCN(C)CC3)c3ccccc23)cc1OC (centres undefined)	inactive
Cc1cc(C(=O)O)ccc1-c1ccc(/C=C2\NC(=O)N(Cc3ccccc3Cl)C2=O)o1	inactive
COc1ccc(NC(=O)N(C)[C@H]2C[C@H]3c4[nH]c5ccc(-c6ccc(OC)cc6)cc5c4CCN3C[C@H]2[C@H](C)O)cc1	25.1 µM (active)
Cc1cc(-c2nc3cccnc3s2)ccc1NS(=O)(=O)c1ccc2c(c1)OCCO2	inactive
COc1ccc2cc(/C=N/NC(=O)CN(c3ccccc3C)S(=O)(=O)c3ccccc3)c(Cl)nc2c1	inactive
CCN(CC)S(=O)(=O)c1cccc(-c2nnc(SCC(N)=O)n2C)c1	inactive
C=CC[C@@H](Cc1ccc(F)cc1)C(=O)OC[C@H]1CCCN1C(=O)[C@H](CC=C)CC(=O)N(CCO)Cc1ccccc1	35.5 µM (active)
COc1ccccc1Cc1c(C2CCCCC2)nc2ccc(Br)cn12	17.8 µM (active)
NC1=Nc2cccc3cccc1c23	inactive
CC(=O)/C(=N\Nc1ccccc1)Oc1ccc(Br)cc1	inactive
CCOc1ccc2nc(NCCCNS(=O)(=O)c3ccc(F)cc3)c(C#N)cc2c1	inactive
CC(=O)OC[C@H]1O[C@@H](Oc2cc3ccc(=O)oc3cc2OC(C)=O)[C@H](OC(C)=O)[C@@H](OC(C)=O)[C@@H]1OC(C)=O	inactive
O=C(N/N=C/c1ccc([N+](=O)[O-])o1)c1cc2ccccc2o1	10 µM (active)
CCc1ccc(/C=C2\Oc3c(ccc(O)c3CN3CCN(CCO)CC3)C2=O)cc1	inactive
O=c1ccc2ccc(O)cc2o1	inactive
C[n+]1c(-c2ccccc2)cc2c(=Cc3ccccc3)c3ccccc3n21	23.8 µM (active)

Structure (SMILES)	Potency
O=C(Cc1ccccc1)Nc1cc([N+](=O)[O-])ccc1N1CCOCC1	inactive
Cc1ccc(Cl)cc1N1CCN(C(=O)Cc2csc(Nc3nc(S)nc4ccccc34)n2)CC1	inactive
COC(=O)C1=CN(C(C)C)C=C(C(=O)OC)C1c1cc(Br)c(OC)c(OC)c1	inactive
COc1cc(OC)c(N2CC(C(=O)Nc3cccc(C(=O)NC4CC4)c3)CC2=O)cc1Cl (centres undefined)	inactive
CC(C)(C)C(=O)Nc1nc2c(s1)CN(Cc1ccccc1)CC2	inactive
COc1ccc(C2c3[nH]c4ccccc4c3CCN2CCCn2cccn2)c(C)c1C (centres undefined)	inactive
Brc1ccccc1OCCCN1CCCC1	inactive
COCCN=C(NS(=O)(=O)c1cccs1)c1ccccc1Cl	inactive
O=C(c1cnc(Cl)c(Cl)c1)N1CCN(S(=O)(=O)c2ccc3ccccc3c2)CC1	31.6 µM (active)
O=C(N[C@@H](Cc1ccccc1)C(=O)OCc1ccccc1)c1[nH]cnc1C(=O)N1CCN(c2ccccc2)CC1	22.4 µM (active)
CC(C)(C)c1ccc(C2=CC(c3ccccc3F)n3ncnc3N2)cc1 (centres undefined)	inactive
c1ccc(C(c2cccs2)c2c[nH]c3ccccc23)cc1 (centres undefined)	39.8 µM (active)
COC(=O)C1=NN(c2ccc(C)cc2)C2C(=O)N(c3ccccc3OC)C(=O)C12 (centres undefined)	inactive
O=C(c1ccc(Br)cc1)c1sc(N2CCOCC2)nc1-c1ccccc1	inactive
CCOC(=O)c1cc2c(=O)n3ccccc3nc2n(Cc2ccco2)/c1=N\C(=O)c1cccc(C)c1	inactive
ClCc1nc2ccccc2n1Cc1ccccc1	inactive
CCOc1ccc2nc3cc(N=Nc4ccc(N)nc4N)ccc3c(N)c2c1	10.6 µM (active)
Oc1cc(CSc2ccc(Cl)cc2)nc(-c2ccccn2)n1	1.41 µM (active)
COc1ccccc1[C@@H]1C(c2cccc(Cl)c2)=NN(c2ccc(Br)cc2)[C@H]1C(=O)N1CCOC1=O	inactive
CCCCNC(=O)c1cc2c(=O)n3cccc(C)c3nc2n(Cc2ccccc2)c1=N	inactive
COc1cc(/C=C(\C#N)c2nc3ccccc3[nH]2)ccc1OCc1ccccc1F	inactive
COc1ccc(NC(=O)CSc2nc3ccsc3c(=O)n2Cc2ccccn2)c(OC)c1	inactive
COc1ccc(C(=O)/C(C#N)=N/Nc2ccc([N+](=O)[O-])cc2)cc1	10 µM (active)
O=C(c1ccccc1Cl)N1N=C(c2cccs2)CC1c1cccc(O)c1 (centres undefined)	inactive
CCCCOc1ccc(N(CC(=O)NCc2ccco2)C(=O)CCC(=O)Nc2nccs2)cc1	inactive
Cc1cc(Cl)ccc1OCC(=O)OCC(=O)Nc1cccnc1Cl	inactive

Structure (SMILES)	Potency
c1ccc2c3c(c(CN4CCCC4)cc2c1)COC3	inactive
CC(C)(C)[S+]([O-])N1Cc2cc(C(=O)NCc3ccc(Oc4ccccc4)cc3)nc(-c3cccc(-c4cc5ccccc5o4)c3)c2[C@H]1CCO (some centres undefined)	35.5 µM (active)
O=C1C=CC(=O)N1c1ccc(OC(F)F)cc1	39.8 µM (active)
CCOC(=O)CSc1nnc2n(-c3ccccc3)c(=O)c3c4c(sc3n12)CC(C(C)(C)C)CC4 (centres undefined)	35.5 µM (active)
CCOc1ccc(NC(=O)CC(NC(C)=O)c2ccccc2)cc1S(=O)(=O)N1CCCC1 (centres undefined)	inactive
COc1ccc(NS(=O)(=O)c2cc(NC(=O)c3cc(=O)c4ccccc4o3)ccc2OC)cc1	inactive
CCCn1/c(=N\C(=O)c2c(-c3c(F)cccc3Cl)noc2C)c(C(=O)OCC)cc2c(=O)n3ccccc3nc21	inactive
CCN(CC)C(=O)COC(=O)c1cc(-c2ccco2)nc2ccccc12	inactive
Cc1cc(C)c2sc(N(CCCN(C)C)C(=O)c3ccc(S(=O)(=O)N(C)Cc4ccccc4)cc3)nc2c1	39.8 µM (active)
CC(=O)Nc1nn(CC(C)C)c2nc3ccc(C)cc3cc12	inactive
CCN1C(=O)N(CC)C2C1N(CO)C(=O)N2CO (centres undefined)	inactive
CCC(CC)C(=O)N(C)c1c(C)nc2c(OCCC3CCCCC3)cccn12	31.6 µM (active)
COC(=O)CCNC(=O)c1ccc2nc(Cc3ccc(OC)cc3)oc2c1	inactive
CC(C)c1noc(-c2ccccc2OCC(=O)Nc2ccccc2[N+](=O)[O-])n1	39.8 µM (active)
O=C1C=C(N(CCO)Cc2ccccc2)c2ccccc2C1=O	29.9 µM (active)
CCN(CC)CCNC(=O)c1[nH]c2ccccc2c1Sc1ccc(Cl)cc1	28.2 µM (active)
COc1ccc(CCNc2ncnc3c2oc2ccccc23)cc1OC	31.6 µM (active)
Cc1cc(C)c2sc(N(CCCN(C)C)C(=O)c3ccc(S(=O)(=O)N(C)C4CCCCC4)cc3)nc2c1	35.5 µM (active)
Cc1ccc(S(=O)(=O)NC(C)C(=O)OCC(=O)Nc2sccc2C(N)=O)cc1 (centres undefined)	inactive
COCc1cc(C)nc2sc(C(=O)Nc3ccccc3Br)c(N)c12	inactive
Cc1ccc(C2=CC(c3ccc(Cl)cc3)n3nc(-c4ccc(C)cc4)nc3N2)cc1 (centres undefined)	inactive
Cn1c(=O)c2c(nc(Sc3ncnn3CC(=O)N3CCOCC3)n2C)n(C)c1=O	inactive
COc1ccccc1OCc1ccc(C(=O)NC(C)c2ccccc2)o1 (centres undefined)	inactive
COc1cccc(/C=N/n2nnnc2N)c1	inactive
CCOc1ccc(CC(=O)Nc2c(C(=O)c3ccccc3)oc3ccc(Cl)cc23)cc1OCC	inactive
O=C(c1cccc(Cl)c1)N(Cc1ccco1)C1CCS(=O)(=O)C1 (centres undefined)	inactive

Structure (SMILES)	Potency
CC(NC(=O)C12CC3CC(CC(C3)C1)C2)C(=O)N/N=C/C1=C(N2CCOCC2)C(=C\c2ccccc2)/CC1 (centres undefined)	inactive
CO/N=C(\Cn1ncc(N2CCOCC2)c(Br)c1=O)c1ccc(Cl)cc1	inactive
COc1ccc(OC)c(C(=O)NC2CCCc3c2cnn3-c2cc(C)cc(C)c2)c1 (centres undefined)	inactive
Cc1c(NS(=O)(=O)c2ccc(NCCN3CCOCC3)c([N+](=O)[O-])c2)c(=O)n(-c2ccccc2)n1C	inactive
CC(=O)n1cc(C(C[N+](=O)[O-])SCCN)c2ccccc21 (centres undefined)	22.4 µM (active)
COc1ccc(C2C=C(c3ccccc3)Nc3nc(NS(=O)(=O)c4ccc(C)cc4)nn32)cc1 (centres undefined)	inactive
COc1ccc(-c2nc3c(-c4ccccc4)cnn3cc2C)cc1F	inactive
O=C(CCl)N1CCN2C(=O)c3ccccc3C12c1ccc(Cl)cc1 (centres undefined)	21.2 µM (active)
O=C1c2cccc3cc([N+](=O)[O-])cc(c23)C(=O)N1CC1CCCO1 (centres undefined)	inactive
CCCCOC(=O)c1ccc(NC(=O)/C(C#N)=C/c2ccc(-c3ccccc3)o2)cc1	inactive
Nc1ccc2nc(-c3ccccc3)cnc2c1	inactive
CCN(C(=O)COC(=O)C1CCC(C(C)(C)C)CC1)c1c(N)n(Cc2ccccc2)c(=O)[nH]c1=O (centres undefined)	22.4 µM (active)
CCOC(=O)C1CCN(S(=O)(=O)c2ccc3c4c(cccc24)C(=O)N3)CC1	inactive
CCOC(=O)COc1ccc2c(C#N)c3ccccn3c2c1	inactive
CC1=C/C(=N\OS(=O)(=O)c2ccccc2)C=CC1=O	31.6 µM (active)
Cc1cc(N2CCN(C)CC2)nc2ccc(NC(=O)Nc3cccc(Cl)c3)cc12	31.6 µM (active)
COc1ccc(CCNC(=O)c2c(C)nn(-c3ccc(F)cc3)c2-n2cccc2)c(OC)c1OC	35.5 µM (active)
O=C(C=Cc1ccccn1)c1ccccc1	35.5 µM (active)
O=C(c1coc(=O)c(Br)c1)N1CCC(C(O)(c2ccccc2)c2ccccc2)CC1	inactive
CCOC(=O)C1(CCOc2ccccc2)CCN(Cc2ccc(C#CCCO)cc2)CC1	inactive
OC(C#CCN1CCCC1)(c1ccccc1)c1cccnc1 (centres undefined)	inactive
O=C(N/N=C/c1ccc2nccnc2c1)c1ccc(Br)cc1	inactive
Cc1ccc(S(=O)(=O)N2CCN(C(=O)c3ccccn3)CC2)cc1	inactive
CCCCCCc1cc2cc(-c3nnc(-c4ccccc4O)o3)c(=O)oc2cc1O	inactive
COc1cccc2cc(C(=O)C3=C(O)C(=O)N(CCN4CCOCC4)C3c3ccc(Cl)cc3)oc12 (centres undefined)	inactive
FC(F)(F)c1cc(CO[C@@H]2CCCN[C@@H]2c2ccccc2)cc(C(F)(F)F)c1	35.5 µM (active)
